Results filed as inconclusive are left out. Calls of active or inactive are those of the source. Unless noted, the call rests on the fitted dose curve; in most records, active means well fitted curve in the direction sought with a large enough effect; inconclusive means small, poorly fitted or top-dose-only effect, or another doubt; inactive means no such curve, though single readings can be large; an effect the other way counts as inactive or inconclusive.
What was measured:
[1] = AP1 Signaling Pathway (AID 357; active means well fitted curve in either direction with a large enough effect, not every such curve was filed as active;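 further: ME-180 reporter cells stimulated with EGF at its EC50 level; on the % scale 0 is the no-effect control and ±100 the full control effect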); conditions: ME-180 (cervical carcinoma) AP-1-bla reporter, EGF-induced, beta-lactamase ratio, 5 h; at 7.69 µM (top of the series) unless noted
How it was run: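 Beta-lactamase reporter under AP-1 response element, ME-180 background. Stimulus: EC50 EGF. Compound exposure 5 h, 37 °C. Detection: CCF4, 2.5 h RT, 460/530 nm. Values: AC50 from titration.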

[2] = target: Cytochrome P450 1A2 (Homo sapiens) (UniProt P05177); experiment: p450-cyp1a2 (AID 410; calls by dose curve; further: potency means the concentration at half of the fitted maximal effect)
How it was run: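 O-Demethylation of luciferin 6' methyl ether by human CYP1A2 is monitored as luciferase luminescence. Substrate sits at Km (100uM); enzyme is 20nM. Values are scaled to 57 uM furafylline as maximal inhibition.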

[3] = target: Glucocorticoid receptor (Homo sapiens) (UniProt P04150); experiment: GR-EFC Redistribution (AID 451; calls by dose curve; further: potency means the concentration at half of the fitted maximal effect); conditions: CHO-K1 GR-EFC translocation, beta-gal luminescence, 2 h
How it was run: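 CHO-K1 cells expressing nuclear EA and GR-ED fragments of b-gal; compounds titrated up to 46 uM final, 2 h at 37 C. GR nuclear translocation read as complemented b-gal luminescence after 1 h RT detection.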

[4] = target: Cytochrome P450 3A4 (Homo sapiens) (UniProt P08684); experiment: qHTS Assay for Inhibitors and Substrates of Cytochrome P450 3A4 (AID 884); further: nearly all actives have a fitted effect of over 50% in size; further: potency means the concentration at half of the fitted maximal effect
How it was run: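 Luminescent readout of luciferin produced by CYP3A4 (20 nM) dealkylation of Luciferin-PPXE, 25 uM (its KM). NADPH-driven reaction ran 60 min at RT after 10 min compound preincubation; data scaled to 57 uM ketoconazole as 100% inhibition.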

[5] = target: Cytochrome P450 3A4 (Homo sapiens) (UniProt P08684); experiment: qHTS Assay for Activators of Cytochrome P450 3A4 (AID 885); further: nearly all actives have a fitted effect of over 65% in size
How it was run: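 Human CYP3A4 dealkylates Luciferin-PPXE to luciferin, which luciferase detection converts to light. Substrate was at its KM (25uM), buffer 200mM KPO4, reaction 60 min at RT.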

[6] = target: Dual specificity protein kinase CLK4 (Homo sapiens) (UniProt Q9HAZ1); experiment: qHTS Assay for Inhibitors of CDC-like Kinase 4 (Kinase-Glo Assay) (AID 1770); further: nearly all actives have a fitted effect of over 65% in size; further: potency means the concentration at half of the fitted maximal effect
How it was run: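 Inhibition was judged from remaining ATP, measured by Ultra-Glo luciferase bioluminescence after Clk4 (25 nM) had acted on RS peptide at 1 uM ATP for 4.5 hours, room temperature.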

[7] = target: Dual specificity protein kinase CLK4 (Homo sapiens) (UniProt Q9HAZ1); experiment: qHTS Assay for Inhibitors of CDC-like Kinase 4 (ADP-FP Assay) (AID 1795); further: nearly all actives have a fitted effect of over 60% in size; further: potency means the concentration at half of the fitted maximal effect
How it was run: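 Inhibition of ADP formation by 6.25 nM Clk4 is measured using 1 uM ATP and 100 uM RS repeat peptide over one hour. Produced ADP displaces a fluorescent tracer from antibody, lowering polarization.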

[8] = target: Lysosomal acid glucosylceramidase (Homo sapiens) (UniProt P04062); experiment: Glucocerebrosidase-p2 (AID 348; in the data active means potency below about 10 µM; further: potency means the concentration at half of the fitted maximal effect); conditions: purified GBA, blue fluorogenic substrate, 40 min
How it was run: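 Normal human glucocerebrosidase (0.2 nM) with blue fluorogenic substrate (80 uM final) in citrate/phosphate pH 5.9 with 10mM sodium taurocholate, 0.01% tween-20; 40 min RT, NaOH/glycine stop; fluorescence Ex 365/Em 440; AC50 from a titration from 0.6 nM upwards.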

[9] = Stat Signaling Pathway (AID 446; active means well fitted curve in either direction with a large enough effect, not every such curve was filed as active;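 further: ME-180 cervical cancer cells given 40 pM IL-6 alongside compound; SIE-controlled beta-lactamase reporter measured as 460/530 nm FRET emission ratio; on the % scale 0 is the no-effect control and ±100 the full control effect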)
How it was run: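 Normalization used AC90 stimulation (300 pM IL-6) and AC90 inhibition (125 nM pan-JAK inhibitor at 40 pM IL-6). The underlying signal is SIE-driven beta-lactamase in ME-180 cells after 5 h IL-6 exposure with compound.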

[10] = target: Cytochrome P450 2C19 (Homo sapiens) (UniProt P33261); experiment: qHTS Assay for Inhibitors and Substrates of Cytochrome P450 2C19 (AID 899); further: nearly all actives have a fitted effect of over 60% in size; further: potency means the concentration at half of the fitted maximal effect
How it was run: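 5 nM human CYP2C19 with 10uM Luciferin-H EGE (at KM) in 50mM KPO4, compound preincubated 10 min at 37C, then NADPH regeneration for 60 min at 37C. Luciferin read by luminescence after detection reagent; normalized to 57uM ketoconazole as full inhibition.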

[11] = target: 3',5'-cyclic-AMP phosphodiesterase 4B (Homo sapiens) (UniProt Q07343); experiment: qHTS Assay for Inhibitors of PDE-IV (AID 607; active means well fitted activation curve with a large enough effect in the main read-out, with a control signal flat, not every such curve was filed as active; further: % of control where 0% means no effect)
How it was run: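 HEK293 ACTOne cells with CNG channel (1000/well), endogenous PDE4; membrane potential dye, compounds up to 22.9 uM final. Fluorescence Ex 535/Em 590; RO 20-1724 (100 uM final) as reference.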

[12] = target: Glutathione peroxidase 1 (Homo sapiens) (UniProt P07203); experiment: Primary qHTS Assay for Inhibitors of Recombinant Selenoprotein Glutathione Peroxidase 1 (GPX1) (AID 1845191); further: nearly all actives have a fitted effect of over 65% in size
How it was run: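 GR-coupled readout: NADPH consumption tracked by fluorescence, ex 340/em 450 nm, at t=0 and after 15 min at RT. Final mix 10 nM GPX1, 1 mM GSH, 0.5 mM CHP, 0.5 mM NADPH, 100 nM GR, 0.01% BSA, following 30 min enzyme–compound preincubation.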

[13] = Cell Viability - BJ (AID 421; calls by dose curve;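 further: potency means the concentration at half of the fitted maximal effect; cells exposed to compound for 40 hours at 37 °C before readout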); conditions: BJ fibroblast viability, qHTS
How it was run: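 Normal human BJ foreskin fibroblasts, 1500/well in complete medium, treated 40 hr at 37 °C. Cellular ATP by CellTiter-Glo luminescence; normalized to DMSO and 100 uM tamoxifen, AC50 from Hill fit.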

[14] = qHTS Assay for Identification of Small Molecule Inducers of Hypoxia Response (AID 2120; active means well fitted curve in the direction sought with a large enough effect in the signal ratio, with a control signal flat, not every such curve was filed as active; the % refers to the signal ratio; further: 0% is about no effect)
How it was run: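 Cell-based qHTS for reporter induction: hypoxia response element controlled beta-lactamase in ME-180 cells. Compounds incubated 17 h at 37 degrees C; activity from blue/green (460/530 nm) ratio, inducers ranked by AC50.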

[15] = qHTS assay for small molecule antagonists of retinoid X receptor alpha signaling (AID 588546); conditions: HEK293T RXRa-UAS-bla, beta-lactamase ratio, antagonist mode; measured here: W530 green channel, cytotoxicity proxy;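 further: cells stimulated with 9-cis-retinoic acid as agonist; on the % scale 0 is the no-effect control and ±100 the full control effect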
How it was run: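 Beta-lactamase reporter inhibition, read as CCF4 fluorescence ratio (ex 405, em 460/530 nm) after 2 h at RT. HEK293T UAS-bla cells, 2500/well, were stimulated with 9-cis-RA at 500 or 100 nM final alongside test compound for 18 h at 37 C.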

[16] = qHTS assay for environmental chemicals that activate the Aryl hydrocarbon Receptor (AhR) signaling pathway (AID 651777); conditions: 1A2-DRE human hepatoma cells, luciferase, 24 h; activation: stronger effect = higher value; further: % of control where 0% means no effect; nearly all actives have a fitted effect of over 15% in size
How it was run: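 Quantitative HTS in stably transfected human liver-derived cells whose luciferase gene sits downstream of the CYP1A2 promoter and dioxin response element. After 24 hr exposure at 37 C, One-Glo luminescence was measured.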

[17] = target: Peroxisome proliferator-activated receptor alpha (Homo sapiens) (UniProt Q07869); experiment: qHTS assay for small molecule agonists of the peroxisome proliferator-activated receptor alpha (PPARalpha) signaling pathway (AID 651778); conditions: PathHunter PPARalpha complementation, chemiluminescence, 6 h; max response: stronger effect = higher value; further: % of control where 0% means no effect
How it was run: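 Enzyme-fragment complementation assay in which ligand-bound PPARalpha translocates and forms an active enzyme that generates chemiluminescence. Cells were plated overnight, exposed to compound for 6 hr at 37 C, and then given detection reagent for 60 min at room temperature.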

[18] = qHTS assay for small molecule agonists of the antioxidant response element (ARE) signaling pathway measured by Nrf2-dependant transcriptional activity - cell viability counter screen (AID 720653; active means well fitted curve in the direction sought with a large enough effect in the repeat runs; an effect the other way counts as inactive or inconclusive; further: on the % scale 0 is the no-effect control and ±100 the full control effect); conditions: ARE-bla HepG2 viability, CellTiter-Glo ATP luminescence, 16 h; max response: stronger effect = lower value
How it was run: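 ARE-bla HepG2 cells treated with compounds for 16 h at 37C; this counter screen measures viability as intracellular ATP by CellTiter-Glo luminescence after 30 min at room temperature.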

[19] = qHTS assay for cell viability of HEK293 cells (AID 743288); conditions: ATP luminescence (CellTiter-Glo), 18 h; max response: stronger effect = lower value; further: on the % scale 0 is the no-effect control and ±100 the full control effect; nearly all actives have a fitted effect of over 50% in size
How it was run: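 Quantitative high-throughput screen: compounds were pinned onto parental HEK293 cells (2,000 per well) after a minimum 5 h settling at 37 C, incubated 18 h at 37 C, and intracellular ATP measured by luciferase luminescence.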

[20] = qHTS assay for cell viability of the p53RE-bla HCT-116 cell line (AID 743292); further: on the % scale 0 is the no-effect control and ±100 the full control effect; nearly all actives have a fitted effect of over 55% in size
How it was run: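 Viability of compound-treated p53RE-bla HCT-116 cells is taken from ATP-dependent luciferase luminescence. Treatment lasts 16 h at 37 C after a 5 h settling period; detection follows 30 min at room temperature.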

Sequence of Glutathione peroxidase 1 (Homo sapiens) (P07203 whole entry, looked up): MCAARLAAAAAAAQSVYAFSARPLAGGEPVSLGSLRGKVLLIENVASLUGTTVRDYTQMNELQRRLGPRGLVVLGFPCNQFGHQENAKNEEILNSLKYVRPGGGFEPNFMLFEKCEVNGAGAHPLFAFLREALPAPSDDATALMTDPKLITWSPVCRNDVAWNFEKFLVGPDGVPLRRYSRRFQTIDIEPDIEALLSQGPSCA
Sequence of Cytochrome P450 1A2 (Homo sapiens) (P05177 whole entry, looked up): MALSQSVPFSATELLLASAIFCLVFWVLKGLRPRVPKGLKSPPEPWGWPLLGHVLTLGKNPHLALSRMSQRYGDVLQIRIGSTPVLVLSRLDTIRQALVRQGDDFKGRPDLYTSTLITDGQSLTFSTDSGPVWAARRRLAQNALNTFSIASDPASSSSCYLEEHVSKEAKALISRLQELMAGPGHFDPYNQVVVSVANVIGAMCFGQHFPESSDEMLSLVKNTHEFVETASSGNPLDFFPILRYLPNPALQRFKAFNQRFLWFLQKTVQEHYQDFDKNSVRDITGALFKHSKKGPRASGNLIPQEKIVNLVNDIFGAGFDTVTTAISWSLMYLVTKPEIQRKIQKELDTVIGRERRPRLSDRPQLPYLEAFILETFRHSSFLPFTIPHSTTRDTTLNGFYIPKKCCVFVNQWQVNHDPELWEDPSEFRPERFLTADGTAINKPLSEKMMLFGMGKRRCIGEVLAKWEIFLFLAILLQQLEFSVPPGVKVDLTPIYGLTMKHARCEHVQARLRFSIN
Sequence of Glucocorticoid receptor (Homo sapiens) (P04150 whole entry, looked up, the tested form may be a part): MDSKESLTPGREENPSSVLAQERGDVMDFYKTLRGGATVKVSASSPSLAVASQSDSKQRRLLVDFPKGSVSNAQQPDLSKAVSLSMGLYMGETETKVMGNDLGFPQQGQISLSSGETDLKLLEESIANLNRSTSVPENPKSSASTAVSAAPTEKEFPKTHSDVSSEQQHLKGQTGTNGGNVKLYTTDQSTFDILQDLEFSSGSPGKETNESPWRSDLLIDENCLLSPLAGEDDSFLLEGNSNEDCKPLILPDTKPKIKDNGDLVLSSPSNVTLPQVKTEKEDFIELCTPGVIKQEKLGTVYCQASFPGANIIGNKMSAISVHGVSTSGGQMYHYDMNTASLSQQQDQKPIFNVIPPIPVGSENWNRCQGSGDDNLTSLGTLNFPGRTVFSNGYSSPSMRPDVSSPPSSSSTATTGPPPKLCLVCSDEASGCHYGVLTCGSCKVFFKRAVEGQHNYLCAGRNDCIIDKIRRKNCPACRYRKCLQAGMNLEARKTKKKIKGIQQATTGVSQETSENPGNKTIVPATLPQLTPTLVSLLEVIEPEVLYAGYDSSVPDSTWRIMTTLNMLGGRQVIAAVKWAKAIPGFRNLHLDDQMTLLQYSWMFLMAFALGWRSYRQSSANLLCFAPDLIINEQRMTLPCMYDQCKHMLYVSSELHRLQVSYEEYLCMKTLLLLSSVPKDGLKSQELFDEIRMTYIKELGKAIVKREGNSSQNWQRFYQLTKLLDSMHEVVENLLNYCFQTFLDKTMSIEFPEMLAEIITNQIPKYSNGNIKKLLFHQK
Sequence of Cytochrome P450 3A4 (Homo sapiens) (P08684 whole entry, looked up): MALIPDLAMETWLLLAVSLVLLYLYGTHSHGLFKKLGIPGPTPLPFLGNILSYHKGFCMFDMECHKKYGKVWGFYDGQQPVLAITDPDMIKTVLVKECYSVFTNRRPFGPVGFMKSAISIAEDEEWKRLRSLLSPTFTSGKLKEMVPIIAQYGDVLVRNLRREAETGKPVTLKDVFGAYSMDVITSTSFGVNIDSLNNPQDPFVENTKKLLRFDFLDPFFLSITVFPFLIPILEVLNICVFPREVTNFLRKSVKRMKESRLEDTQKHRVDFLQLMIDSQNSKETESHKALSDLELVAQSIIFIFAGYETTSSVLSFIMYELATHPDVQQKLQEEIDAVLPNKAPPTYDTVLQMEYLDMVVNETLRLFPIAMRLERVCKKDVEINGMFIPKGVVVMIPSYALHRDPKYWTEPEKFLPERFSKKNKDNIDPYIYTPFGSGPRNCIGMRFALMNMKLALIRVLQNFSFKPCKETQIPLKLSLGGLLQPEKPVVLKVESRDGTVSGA
Sequence of Cytochrome P450 2C19 (Homo sapiens) (P33261 whole entry, looked up): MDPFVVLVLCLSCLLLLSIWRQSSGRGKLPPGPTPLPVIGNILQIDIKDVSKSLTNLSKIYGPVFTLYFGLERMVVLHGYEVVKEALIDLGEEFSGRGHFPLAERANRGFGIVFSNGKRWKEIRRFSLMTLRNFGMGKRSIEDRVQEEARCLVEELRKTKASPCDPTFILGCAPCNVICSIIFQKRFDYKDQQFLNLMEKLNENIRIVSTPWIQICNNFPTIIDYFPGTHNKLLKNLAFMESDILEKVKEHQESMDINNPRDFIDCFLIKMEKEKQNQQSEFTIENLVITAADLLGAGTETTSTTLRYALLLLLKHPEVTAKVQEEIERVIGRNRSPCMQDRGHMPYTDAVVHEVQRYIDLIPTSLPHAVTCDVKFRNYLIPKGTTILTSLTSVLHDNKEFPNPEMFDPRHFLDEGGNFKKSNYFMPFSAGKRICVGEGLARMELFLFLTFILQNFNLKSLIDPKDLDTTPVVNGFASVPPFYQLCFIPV
Sequence of Dual specificity protein kinase CLK4 (Homo sapiens) (Q9HAZ1 whole entry, looked up): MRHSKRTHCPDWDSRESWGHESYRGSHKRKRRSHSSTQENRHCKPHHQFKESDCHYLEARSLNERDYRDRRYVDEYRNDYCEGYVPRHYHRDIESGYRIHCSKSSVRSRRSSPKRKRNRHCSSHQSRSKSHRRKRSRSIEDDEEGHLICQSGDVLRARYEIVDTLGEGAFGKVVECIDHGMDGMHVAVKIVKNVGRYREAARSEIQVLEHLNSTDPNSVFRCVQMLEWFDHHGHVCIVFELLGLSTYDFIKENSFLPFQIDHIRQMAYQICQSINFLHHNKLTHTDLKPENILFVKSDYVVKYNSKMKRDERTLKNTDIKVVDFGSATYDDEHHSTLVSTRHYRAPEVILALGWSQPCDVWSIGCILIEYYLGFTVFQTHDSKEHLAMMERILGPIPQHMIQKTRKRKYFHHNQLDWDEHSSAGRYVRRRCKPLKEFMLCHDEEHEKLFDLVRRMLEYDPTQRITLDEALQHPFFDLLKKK
Sequence of Lysosomal acid glucosylceramidase (Homo sapiens) (P04062 whole entry, looked up): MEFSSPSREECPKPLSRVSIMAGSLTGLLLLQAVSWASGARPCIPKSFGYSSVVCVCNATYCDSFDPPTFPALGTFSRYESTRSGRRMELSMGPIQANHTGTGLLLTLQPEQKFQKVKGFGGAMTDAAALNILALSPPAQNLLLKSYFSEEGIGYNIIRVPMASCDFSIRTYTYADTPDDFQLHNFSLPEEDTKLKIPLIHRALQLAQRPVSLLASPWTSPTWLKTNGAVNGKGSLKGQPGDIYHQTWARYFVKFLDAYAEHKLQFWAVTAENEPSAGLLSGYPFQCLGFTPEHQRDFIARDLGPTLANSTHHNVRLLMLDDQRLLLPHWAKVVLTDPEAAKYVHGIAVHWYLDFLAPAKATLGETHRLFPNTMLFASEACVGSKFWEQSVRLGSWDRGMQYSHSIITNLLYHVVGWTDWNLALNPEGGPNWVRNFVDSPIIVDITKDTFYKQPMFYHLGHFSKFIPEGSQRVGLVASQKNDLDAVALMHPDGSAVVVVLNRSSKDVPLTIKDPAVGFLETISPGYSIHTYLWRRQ
Sequence of 3',5'-cyclic-AMP phosphodiesterase 4B (Homo sapiens) (Q07343 whole entry, looked up): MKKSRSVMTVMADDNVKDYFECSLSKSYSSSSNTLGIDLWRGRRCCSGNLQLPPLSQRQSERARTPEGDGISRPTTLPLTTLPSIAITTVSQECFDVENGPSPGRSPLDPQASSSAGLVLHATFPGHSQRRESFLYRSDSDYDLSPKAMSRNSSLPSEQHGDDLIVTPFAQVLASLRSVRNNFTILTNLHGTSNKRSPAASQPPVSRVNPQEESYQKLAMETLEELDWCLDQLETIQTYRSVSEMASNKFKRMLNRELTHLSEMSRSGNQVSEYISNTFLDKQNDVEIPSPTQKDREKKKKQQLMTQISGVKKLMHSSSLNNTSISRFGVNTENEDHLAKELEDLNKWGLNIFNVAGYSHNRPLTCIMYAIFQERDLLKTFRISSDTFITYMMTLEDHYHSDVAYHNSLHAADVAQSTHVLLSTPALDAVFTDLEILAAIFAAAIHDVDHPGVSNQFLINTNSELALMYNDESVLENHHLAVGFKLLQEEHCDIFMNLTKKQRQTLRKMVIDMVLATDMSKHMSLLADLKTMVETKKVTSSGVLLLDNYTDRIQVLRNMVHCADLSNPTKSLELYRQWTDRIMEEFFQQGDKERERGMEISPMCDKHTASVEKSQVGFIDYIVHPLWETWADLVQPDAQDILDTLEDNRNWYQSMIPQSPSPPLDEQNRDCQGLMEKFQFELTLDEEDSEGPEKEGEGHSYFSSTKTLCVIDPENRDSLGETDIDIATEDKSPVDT
Sequence of Peroxisome proliferator-activated receptor alpha (Homo sapiens) (Q07869 whole entry, looked up, the tested form may be a part): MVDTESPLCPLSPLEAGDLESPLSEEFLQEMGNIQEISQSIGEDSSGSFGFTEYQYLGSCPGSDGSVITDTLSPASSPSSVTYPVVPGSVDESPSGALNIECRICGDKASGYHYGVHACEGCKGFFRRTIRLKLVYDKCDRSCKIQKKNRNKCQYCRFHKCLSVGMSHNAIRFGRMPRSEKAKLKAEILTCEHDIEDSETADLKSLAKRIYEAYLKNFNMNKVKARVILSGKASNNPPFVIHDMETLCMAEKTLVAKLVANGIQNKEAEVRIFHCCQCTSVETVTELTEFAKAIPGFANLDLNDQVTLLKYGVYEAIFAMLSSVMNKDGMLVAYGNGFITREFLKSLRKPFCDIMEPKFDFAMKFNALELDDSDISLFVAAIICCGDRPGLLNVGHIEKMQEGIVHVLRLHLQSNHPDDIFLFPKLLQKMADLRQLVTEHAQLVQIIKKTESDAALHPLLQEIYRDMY

Cc1cccc(CNc2ncncc2-c2ccccc2C)c1
inactive: activity change, negative = inhibition [1] -10% | Potency [3] > 46 µM | outcome [5] | Potency [6] | Potency [7]
active: Potency [2] 2.51 µM | Potency [4] 0.398 µM

CN(Cc1ccco1)c1nc(-c2ccccc2C(F)(F)F)nc2ccccc12
active: Potency [2] 2 µM | Potency [10] 7.94 µM | Potency [6] 20 µM
inactive: Potency [8] > 11.4 µM | activity change, negative = inhibition [1] 23.8% | outcome [9] | outcome [5] | Potency [7]

COc1ccc2[nH]cc(CCNc3ncncc3-c3ccoc3)c2c1
inactive: Potency [8] > 11.4 µM | outcome [9] | Potency [3] > 46 µM | Potency [11]
active: Potency [6] 14.1 µM | Potency [7] 3.55 µM

COCCn1c(=O)c(-c2cccc(C#N)c2)nc2cnc(OCc3ccccc3)nc21
inactive: Potency [8] > 11.4 µM | activity change, negative = inhibition [1] -20.4% | Potency [11] | outcome [5] | Potency [10] | Potency [6] | Potency [7]
active: Potency [2] 12.6 µM

c1ccc2c(NCCN3CCOCC3)nc(-c3ccc4c(c3)OCO4)nc2c1
inactive: Potency [8] > 11.4 µM | activity change, negative = inhibition [1] -11.7% | outcome [9] | Potency [3] > 46 µM | Potency [11] | Potency [6] | Potency [7]

Cn1cc(-c2nc3cnc(N4CCNCC4)nc3n(CCc3ccccc3)c2=O)c2ccccc21
active: Potency [2] 15.8 µM | Potency [10] 2 µM
inactive: Potency [8] > 11.4 µM | Potency [11] | outcome [5] | Potency [6] | Potency [7]

Clc1ccccc1-c1ccc2ncnc(NCCN3CCOCC3)c2c1
inactive: Potency [3] > 46 µM | outcome [5]
active: Potency [2] 5.01 µM | Potency [4] 5.01 µM | Potency [6] 28.2 µM

CCCCCC/C=C\CCCCCCCC(=O)O
inactive: Potency [12]

CC(=O)OC1CC2CCC1(C)C2(C)C (configuration not stated)
inactive: Potency [12]

CC1(C)C2CCC1(C)C(O)C2 (configuration not stated)
inactive: Potency [12]

COCCn1c(=O)c(-c2cccs2)nc2cnc(N3CCNCC3)nc21
inactive: Potency [8] > 11.4 µM | Potency [3] > 46 µM | Potency [11] | outcome [5] | Potency [7]

COc1ccc2[nH]cc(CCNc3nc(-c4ccccc4OC)nc4ccccc34)c2c1
active: Potency [2] 6.31 µM | Potency [4] 2.51 µM | Potency [10] 5.01 µM
inactive: Potency [8] > 11.4 µM | activity change, negative = inhibition [1] 23.7% | outcome [9] | Potency [3] > 46 µM | Potency [11] | outcome [5]

Cc1ncc(COP(=O)(O)O)c(C)c1O
inactive: Potency [8] > 11.4 µM | activity change, negative = inhibition [1] 9.96% | outcome [9] | Potency [3] > 9.22 µM | Potency [11] | Potency [12]

O=C(O)c1ccccc1
inactive: Potency [13] > 92 µM | Potency [4] | outcome [14] | activation [16] 2.1% | max response [17] -2.27% | max response [18] 1.2% | max response [19] -1.04% | Potency [20]
-4.31%: max response [15]

COc1ccccc1CNc1nc(-c2ccoc2)nc2ccccc12
inactive: activity change, negative = inhibition [1] 7.68% | outcome [9] | Potency [7]

COc1ccccc1-c1nc(NC2CC2)c2ccccc2n1
active: Potency [2] 0.316 µM
inactive: activity change, negative = inhibition [1] -2.64% | outcome [9] | Potency [3] > 46 µM | outcome [5]

CC(C)=CCCC(C)=CCCC(C)=CCCC=C(C)CCC=C(C)CCC=C(C)C
inactive: Potency [12]

COc1cccc(Nc2ncc3ncc(=O)n(Cc4ccc(F)cc4)c3n2)c1
inactive: Potency [8] > 11.4 µM | activity change, negative = inhibition [1] -28.1% | Potency [3] > 46 µM
active: Potency [6] 3.98 µM

C=CC(C)(CCC=C(C)C)OC(C)=O (configuration not stated)
-5.27%: max response [15]
inactive: activation [16] 3.8% | max response [17] -0.802% | max response [18] -13.5% | max response [19] -14.2% | Potency [20]

COc1ccc2[nH]cc(CCNc3ncnc4ccc(-c5cccc(C#N)c5)cc34)c2c1
inactive: Potency [8] > 11.4 µM | Potency [3] > 46 µM | outcome [5]
active: Potency [4] 2.51 µM | Potency [10] 7.94 µM | Potency [6] 12.6 µM

Cc1ccccc1-c1nc(Nc2ccncc2)c2ccccc2n1
active: Potency [2] 0.794 µM | Potency [4] 6.31 µM
inactive: activity change, negative = inhibition [1] -17.3% | outcome [9] | Potency [3] > 46 µM | outcome [5] | Potency [7]

Cc1cnc(CNc2ncnc3ccc(-c4ccccc4C)cc23)cn1
active: Potency [4] 3.98 µM | Potency [6] 28.2 µM
inactive: Potency [8] > 11.4 µM | activity change, negative = inhibition [1] -14.7% | outcome [9] | Potency [3] > 46 µM | Potency [11] | outcome [5]

COc1ccc2[nH]cc(CCNc3ncncc3-c3ccccc3C)c2c1
active: Potency [2] 0.631 µM | Potency [4] 0.316 µM | Potency [10] 0.0501 µM
inactive: Potency [8] > 11.4 µM | Potency [3] > 46 µM | Potency [11] | outcome [5]
